Data: the supplement of paper PMC10849652
The full data set covers some 8,800 targets. This sample favours those with a hit. About 0.5% of all pairs of compound and target were hits.

Columns and labels:
Assay in all cases: log2 fold change, soluble protein after heating vs DMSO (PISA); higher = thermal stabilisation; K562 lysate, 10 uM; active = over 0.2 and 3.5 SD of the protein, either way, in both replicates (recomputed)
[1] = compound: C1=CC=C(C=C1)[C@H](COC2=CC3=C(C=C2)NC(=O)N3)NC(=O)C4=CC=CN(C4=O)CC5=CC(=C(C=C5)F)F
Summary of the method: (§1)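 K562 pellets were dounce-homogenised in PBS pH 7.4 containing 1 mM MgCl2, and the crude extract, at 1 mg/mL protein, was exposed to 10 μM compound for 30 min. Aliquots were heated for 3 min across 48°C-58°C, pooled, brought to 0.5% NP-40 at 4°C and spun at 21,000xg for 90 min, with the supernatant taken as soluble protein. TMTpro 16plex LC-MS/MS with equalised channel sums quantified that protein. Values are log-two fold changes in thermal stability relative to solvent controls, taken from duplicates.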

[2] = compound: CC1=C(SC2=C1C(=N[C@H](C3=NN=C(N32)C)CC(=O)N)C4=CC=C(C=C4)Cl)C
Summary of the method: as §1

[3] = compound: CC1=C2C(=CC=C1)N=C(N(C2=O)C3=CC=CC=C3C)CN4C=NC5=C(N=CN=C54)N
Summary of the method: as §1

[4] = compound: Cc1sc2c(c1C)C(c1ccc(Cl)cc1)=N[C@@H](CC(=O)OC(C)(C)C)c1nnc(C)n1-2
Summary of the method: as §1

[5] = compound: c1ccc([C@@H]2C[C@H]2NC2CCNCC2)cc1
Summary of the method: as §1

Measured: log2 fold change

TAF6L (UniProt Q9Y6J9)
Sequence of UniProt Q9Y6J9 (Q9Y6J9 whole entry, looked up): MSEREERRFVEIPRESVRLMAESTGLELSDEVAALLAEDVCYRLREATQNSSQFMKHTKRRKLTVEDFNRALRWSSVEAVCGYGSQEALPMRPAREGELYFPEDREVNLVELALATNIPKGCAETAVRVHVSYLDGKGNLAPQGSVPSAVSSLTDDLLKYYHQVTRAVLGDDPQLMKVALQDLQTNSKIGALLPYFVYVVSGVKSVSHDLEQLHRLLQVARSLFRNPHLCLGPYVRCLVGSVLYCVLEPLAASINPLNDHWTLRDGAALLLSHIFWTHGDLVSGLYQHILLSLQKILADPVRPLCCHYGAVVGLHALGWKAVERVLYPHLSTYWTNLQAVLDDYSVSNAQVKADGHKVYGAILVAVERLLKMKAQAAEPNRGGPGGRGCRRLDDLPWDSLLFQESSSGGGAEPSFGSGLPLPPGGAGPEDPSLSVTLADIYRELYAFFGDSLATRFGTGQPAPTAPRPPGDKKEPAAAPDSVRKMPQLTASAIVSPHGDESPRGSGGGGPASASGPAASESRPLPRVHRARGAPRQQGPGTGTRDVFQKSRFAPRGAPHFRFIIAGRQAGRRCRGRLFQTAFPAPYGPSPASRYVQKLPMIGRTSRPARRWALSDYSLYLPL
inactive: [1] 0.011 | [2] -0.027 | [3] -0.094 | [4] -0.02 | [5] 0.061

TADA3 (UniProt O75528)
Sequence of UniProt O75528 (O75528 whole entry, looked up): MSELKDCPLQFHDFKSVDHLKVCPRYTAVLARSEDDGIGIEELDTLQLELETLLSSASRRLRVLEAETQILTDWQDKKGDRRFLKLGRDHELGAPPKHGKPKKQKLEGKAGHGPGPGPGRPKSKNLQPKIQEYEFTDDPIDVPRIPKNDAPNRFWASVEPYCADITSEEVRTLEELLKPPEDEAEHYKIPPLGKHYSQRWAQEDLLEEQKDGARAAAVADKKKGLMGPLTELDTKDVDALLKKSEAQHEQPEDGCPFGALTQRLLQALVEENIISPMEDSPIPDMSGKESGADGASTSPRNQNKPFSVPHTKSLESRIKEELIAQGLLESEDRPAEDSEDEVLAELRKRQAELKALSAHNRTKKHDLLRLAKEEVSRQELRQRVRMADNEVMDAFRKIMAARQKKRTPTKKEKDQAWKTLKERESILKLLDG
inactive: [1] 0.043 | [2] 0 | [3] 0.087 | [4] -0.015 | [5] -0.098

SMIM8 (UniProt Q96KF7)
Sequence of UniProt Q96KF7 (Q96KF7 whole entry, looked up): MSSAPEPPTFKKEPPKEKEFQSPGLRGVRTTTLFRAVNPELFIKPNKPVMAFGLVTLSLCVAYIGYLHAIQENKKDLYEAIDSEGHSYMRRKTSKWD
inactive: [1] 0.061 | [2] 0.044 | [3] 0.004 | [4] 0.047 | [5] -0.157

STK26 (UniProt Q9P289)
Sequence of UniProt Q9P289 (Q9P289 whole entry, looked up): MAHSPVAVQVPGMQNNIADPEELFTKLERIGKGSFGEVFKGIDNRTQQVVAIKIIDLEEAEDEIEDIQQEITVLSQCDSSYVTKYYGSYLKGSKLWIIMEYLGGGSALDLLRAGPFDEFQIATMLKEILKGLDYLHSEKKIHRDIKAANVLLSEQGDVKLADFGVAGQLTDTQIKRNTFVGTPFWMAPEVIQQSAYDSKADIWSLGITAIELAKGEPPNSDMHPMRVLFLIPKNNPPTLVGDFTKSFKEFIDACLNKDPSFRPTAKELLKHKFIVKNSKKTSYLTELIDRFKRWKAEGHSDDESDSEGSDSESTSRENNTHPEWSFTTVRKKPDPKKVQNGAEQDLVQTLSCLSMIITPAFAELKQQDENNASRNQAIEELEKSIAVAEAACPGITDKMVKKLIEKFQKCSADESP
inactive: [1] -0.015 | [2] -0.015 | [3] 0.008 | [4] -0.015 | [5] 0.02

SLC20A1 (UniProt Q8WUM9)
inactive: [1] 0.071 | [2] -0.048 | [3] 0.007 | [4] -0.046 | [5] 0.024

SRM (UniProt P19623)
Sequence of UniProt P19623 (P19623 whole entry, looked up): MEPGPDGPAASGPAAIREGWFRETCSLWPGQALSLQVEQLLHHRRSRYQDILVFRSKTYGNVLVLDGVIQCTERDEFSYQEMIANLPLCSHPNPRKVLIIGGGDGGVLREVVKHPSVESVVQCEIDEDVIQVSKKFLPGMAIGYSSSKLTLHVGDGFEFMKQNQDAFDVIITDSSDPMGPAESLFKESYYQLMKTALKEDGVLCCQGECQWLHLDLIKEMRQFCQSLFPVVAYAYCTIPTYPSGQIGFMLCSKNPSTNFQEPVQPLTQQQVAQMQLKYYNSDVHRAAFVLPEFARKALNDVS
inactive: [1] -0.007 | [2] 0.029 | [3] 0.001 | [4] 0.009 | [5] 0.039

SMIM12 (UniProt Q96EX1)
Sequence of UniProt Q96EX1 (Q96EX1 whole entry, looked up): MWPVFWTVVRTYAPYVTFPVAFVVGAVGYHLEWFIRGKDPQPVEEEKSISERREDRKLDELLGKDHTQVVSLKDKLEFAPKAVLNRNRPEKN
inactive: [1] -0.026 | [2] -0.006 | [3] 0.004 | [4] 0.105 | [5] 0.153

SHC1 isoform 6 (UniProt P29353)
Sequence of UniProt P29353 (P29353 whole entry, looked up): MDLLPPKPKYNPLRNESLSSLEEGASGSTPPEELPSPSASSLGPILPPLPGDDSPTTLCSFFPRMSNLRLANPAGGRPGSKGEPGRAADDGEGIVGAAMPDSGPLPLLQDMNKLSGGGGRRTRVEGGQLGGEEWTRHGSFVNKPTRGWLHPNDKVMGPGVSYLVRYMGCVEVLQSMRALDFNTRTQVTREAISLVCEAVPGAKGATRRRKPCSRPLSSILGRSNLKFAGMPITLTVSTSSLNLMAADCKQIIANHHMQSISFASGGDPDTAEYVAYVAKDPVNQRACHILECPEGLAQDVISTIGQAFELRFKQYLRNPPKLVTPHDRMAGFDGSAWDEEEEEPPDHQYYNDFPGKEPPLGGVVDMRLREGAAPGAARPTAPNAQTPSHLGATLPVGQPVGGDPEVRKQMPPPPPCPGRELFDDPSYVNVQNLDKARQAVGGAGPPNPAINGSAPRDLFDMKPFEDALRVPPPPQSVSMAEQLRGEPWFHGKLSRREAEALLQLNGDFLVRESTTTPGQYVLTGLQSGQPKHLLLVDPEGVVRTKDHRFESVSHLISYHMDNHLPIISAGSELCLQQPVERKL
inactive: [1] 0.019 | [2] 0.006 | [3] 0.056 | [4] 0.087 | [5] 0.25

STAT2 (UniProt P52630)
Sequence of UniProt P52630 (P52630 whole entry, looked up): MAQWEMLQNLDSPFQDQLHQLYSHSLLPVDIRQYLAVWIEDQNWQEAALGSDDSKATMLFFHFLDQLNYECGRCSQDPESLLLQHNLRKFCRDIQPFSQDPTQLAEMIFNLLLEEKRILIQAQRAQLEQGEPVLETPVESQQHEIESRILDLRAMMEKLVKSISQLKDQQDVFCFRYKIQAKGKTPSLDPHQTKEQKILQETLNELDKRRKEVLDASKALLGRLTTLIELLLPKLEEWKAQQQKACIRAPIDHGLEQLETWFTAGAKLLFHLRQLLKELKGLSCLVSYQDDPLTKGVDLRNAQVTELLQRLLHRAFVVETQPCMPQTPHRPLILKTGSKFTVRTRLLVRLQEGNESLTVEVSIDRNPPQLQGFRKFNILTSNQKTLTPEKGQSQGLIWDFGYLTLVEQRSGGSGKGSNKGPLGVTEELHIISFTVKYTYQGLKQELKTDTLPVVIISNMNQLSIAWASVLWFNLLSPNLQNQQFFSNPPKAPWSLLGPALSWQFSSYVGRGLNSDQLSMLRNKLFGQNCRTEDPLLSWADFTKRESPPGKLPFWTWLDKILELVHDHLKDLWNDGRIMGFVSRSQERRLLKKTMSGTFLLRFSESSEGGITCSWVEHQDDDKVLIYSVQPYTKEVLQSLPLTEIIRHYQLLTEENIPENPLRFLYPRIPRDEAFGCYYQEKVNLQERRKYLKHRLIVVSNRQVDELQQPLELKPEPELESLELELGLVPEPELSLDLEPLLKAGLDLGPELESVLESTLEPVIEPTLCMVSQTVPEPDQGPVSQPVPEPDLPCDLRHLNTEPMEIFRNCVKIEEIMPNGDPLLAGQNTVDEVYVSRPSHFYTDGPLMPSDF
inactive: [1] -0.033 | [2] 0.005 | [3] 0.043 | [4] 0.033 | [5] 0.017

STOML2 (UniProt Q9UJZ1)
Sequence of UniProt Q9UJZ1 (Q9UJZ1 whole entry, looked up): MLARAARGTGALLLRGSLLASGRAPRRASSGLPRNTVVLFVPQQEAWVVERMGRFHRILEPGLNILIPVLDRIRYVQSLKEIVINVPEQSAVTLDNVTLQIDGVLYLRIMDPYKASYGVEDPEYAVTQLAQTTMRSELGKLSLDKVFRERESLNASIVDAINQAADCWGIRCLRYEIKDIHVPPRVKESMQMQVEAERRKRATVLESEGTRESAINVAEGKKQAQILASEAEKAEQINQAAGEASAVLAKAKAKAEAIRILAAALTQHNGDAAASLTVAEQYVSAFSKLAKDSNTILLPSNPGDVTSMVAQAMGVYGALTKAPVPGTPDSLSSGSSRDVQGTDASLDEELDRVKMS
inactive: [1] -0.008 | [2] 0.004 | [3] -0.027 | [4] -0.025 | [5] -0.008

SPIRE1 (UniProt Q08AE8)
Sequence of UniProt Q08AE8 (Q08AE8 whole entry, looked up): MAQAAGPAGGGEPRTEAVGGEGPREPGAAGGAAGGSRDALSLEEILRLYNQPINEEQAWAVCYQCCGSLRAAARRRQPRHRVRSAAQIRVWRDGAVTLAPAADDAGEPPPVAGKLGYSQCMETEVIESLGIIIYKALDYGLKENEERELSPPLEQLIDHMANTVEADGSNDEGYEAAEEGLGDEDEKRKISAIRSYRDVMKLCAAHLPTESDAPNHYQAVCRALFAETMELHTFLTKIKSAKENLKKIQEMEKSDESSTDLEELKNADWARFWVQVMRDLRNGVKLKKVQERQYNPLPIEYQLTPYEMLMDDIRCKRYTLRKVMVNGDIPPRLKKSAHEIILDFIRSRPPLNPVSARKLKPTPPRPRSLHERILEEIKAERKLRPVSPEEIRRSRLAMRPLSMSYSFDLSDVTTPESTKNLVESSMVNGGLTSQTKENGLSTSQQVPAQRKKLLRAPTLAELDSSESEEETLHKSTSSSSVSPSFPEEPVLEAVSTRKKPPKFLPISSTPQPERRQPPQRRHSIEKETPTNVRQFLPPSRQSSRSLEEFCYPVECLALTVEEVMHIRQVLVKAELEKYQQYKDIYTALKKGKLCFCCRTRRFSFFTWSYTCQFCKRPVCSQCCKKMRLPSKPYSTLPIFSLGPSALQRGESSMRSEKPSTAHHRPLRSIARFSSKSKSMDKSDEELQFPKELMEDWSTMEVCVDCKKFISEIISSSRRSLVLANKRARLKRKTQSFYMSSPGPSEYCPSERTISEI
inactive: [1] -0.008 | [2] 0.031 | [3] -0.006 | [4] -0.053 | [5] -0.212

STK24 (UniProt B4DR80)
inactive: [1] -0.025 | [2] 0.003 | [3] -0.041 | [4] -0.019 | [5] -0.055

SFR1 isoform 2 (UniProt Q86XK3)
Sequence of UniProt Q86XK3 (Q86XK3 whole entry, looked up): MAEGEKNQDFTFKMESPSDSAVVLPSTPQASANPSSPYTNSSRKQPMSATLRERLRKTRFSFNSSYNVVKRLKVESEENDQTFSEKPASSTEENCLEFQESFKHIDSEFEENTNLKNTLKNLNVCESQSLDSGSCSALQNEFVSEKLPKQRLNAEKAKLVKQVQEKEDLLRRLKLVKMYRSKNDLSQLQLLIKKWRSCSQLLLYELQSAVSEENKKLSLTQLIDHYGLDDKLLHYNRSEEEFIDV
inactive: [1] -0.035 | [2] -0.005 | [3] -0.01 | [4] 0 | [5] 0.072
